Of roughly 7,900 targets only a part is listed; those with a hit were picked by preference. About 0.6% of all pairs of compound and target were hits.
How the values were obtained:
Assay in all cases: log2 fold change, soluble protein after heating vs DMSO (PISA); higher = thermal stabilisation; K562 cells, 10 uM, 30 min; active = over 0.2 and 3.5 SD of the protein, either way, in both replicates (recomputed)
[1] = compound: C1=CC=C(C=C1)[C@H](COC2=CC3=C(C=C2)NC(=O)N3)NC(=O)C4=CC=CN(C4=O)CC5=CC(=C(C=C5)F)F
In short: (§1)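 K562 cells at 2×10^6 cells/mL were exposed to 10 μM compound for 30 min, then aliquots were heated for 3 min across 48°C-58°C, pooled, and extracted in PBS containing 0.5% NP-40 at 4°C. The supernatant after 21,000xg for 90 min was taken as soluble protein and measured by TMTpro 16plex LC-MS/MS with channel sums equalised. Thermal stability is reported relative to control samples, with values from duplicates. Fold changes are given on a log2 scale.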

[2] = compound: CC1=C(SC2=C1C(=N[C@H](C3=NN=C(N32)C)CC(=O)N)C4=CC=C(C=C4)Cl)C
In short: as §1

[3] = compound: CC1=C2C(=CC=C1)N=C(N(C2=O)C3=CC=CC=C3C)CN4C=NC5=C(N=CN=C54)N
In short: as §1

[4] = compound: Cc1sc2c(c1C)C(c1ccc(Cl)cc1)=N[C@@H](CC(=O)OC(C)(C)C)c1nnc(C)n1-2
In short: as §1

[5] = compound: c1ccc([C@@H]2C[C@H]2NC2CCNCC2)cc1
In short: as §1

Measured: log2 fold change

TXNIP (UniProt Q9H3M7)
UniProt Q9H3M7, sequence (Q9H3M7 whole entry, looked up): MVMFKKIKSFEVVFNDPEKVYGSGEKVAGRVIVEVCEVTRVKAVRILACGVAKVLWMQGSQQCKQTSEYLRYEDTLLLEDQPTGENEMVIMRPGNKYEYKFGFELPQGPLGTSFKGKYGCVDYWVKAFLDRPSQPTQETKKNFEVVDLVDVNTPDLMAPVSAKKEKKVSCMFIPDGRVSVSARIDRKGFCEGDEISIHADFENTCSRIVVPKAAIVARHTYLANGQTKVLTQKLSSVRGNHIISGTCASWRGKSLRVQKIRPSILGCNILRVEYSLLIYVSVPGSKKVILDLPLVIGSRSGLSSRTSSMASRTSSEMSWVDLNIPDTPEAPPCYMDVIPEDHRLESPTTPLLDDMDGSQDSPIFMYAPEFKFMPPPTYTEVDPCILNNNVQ
inactive: [1] -0.011 | [2] 0.148 | [3] -0.012 | [4] -0.039 | [5] -0.099

WARS2 (UniProt Q9UGM6)
UniProt Q9UGM6, sequence (Q9UGM6 whole entry, looked up): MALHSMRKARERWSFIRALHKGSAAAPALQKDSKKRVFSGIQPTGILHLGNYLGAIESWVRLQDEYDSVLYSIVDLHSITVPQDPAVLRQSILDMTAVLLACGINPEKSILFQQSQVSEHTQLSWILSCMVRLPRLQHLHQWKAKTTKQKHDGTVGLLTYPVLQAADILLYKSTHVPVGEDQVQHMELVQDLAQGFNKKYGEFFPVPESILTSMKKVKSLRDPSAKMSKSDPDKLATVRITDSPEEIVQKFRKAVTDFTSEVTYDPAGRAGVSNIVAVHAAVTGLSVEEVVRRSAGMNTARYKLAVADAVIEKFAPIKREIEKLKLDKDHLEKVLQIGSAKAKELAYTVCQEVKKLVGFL
inactive: [1] -0.025 | [2] -0.009 | [3] 0.104 | [4] -0.002 | [5] 0.06

WDHD1 (UniProt O75717)
inactive: [1] -0.014 | [2] 0.085 | [3] 0.121 | [4] 0.002 | [5] 0.015

XPOT (UniProt O43592)
UniProt O43592, sequence (O43592 whole entry, looked up): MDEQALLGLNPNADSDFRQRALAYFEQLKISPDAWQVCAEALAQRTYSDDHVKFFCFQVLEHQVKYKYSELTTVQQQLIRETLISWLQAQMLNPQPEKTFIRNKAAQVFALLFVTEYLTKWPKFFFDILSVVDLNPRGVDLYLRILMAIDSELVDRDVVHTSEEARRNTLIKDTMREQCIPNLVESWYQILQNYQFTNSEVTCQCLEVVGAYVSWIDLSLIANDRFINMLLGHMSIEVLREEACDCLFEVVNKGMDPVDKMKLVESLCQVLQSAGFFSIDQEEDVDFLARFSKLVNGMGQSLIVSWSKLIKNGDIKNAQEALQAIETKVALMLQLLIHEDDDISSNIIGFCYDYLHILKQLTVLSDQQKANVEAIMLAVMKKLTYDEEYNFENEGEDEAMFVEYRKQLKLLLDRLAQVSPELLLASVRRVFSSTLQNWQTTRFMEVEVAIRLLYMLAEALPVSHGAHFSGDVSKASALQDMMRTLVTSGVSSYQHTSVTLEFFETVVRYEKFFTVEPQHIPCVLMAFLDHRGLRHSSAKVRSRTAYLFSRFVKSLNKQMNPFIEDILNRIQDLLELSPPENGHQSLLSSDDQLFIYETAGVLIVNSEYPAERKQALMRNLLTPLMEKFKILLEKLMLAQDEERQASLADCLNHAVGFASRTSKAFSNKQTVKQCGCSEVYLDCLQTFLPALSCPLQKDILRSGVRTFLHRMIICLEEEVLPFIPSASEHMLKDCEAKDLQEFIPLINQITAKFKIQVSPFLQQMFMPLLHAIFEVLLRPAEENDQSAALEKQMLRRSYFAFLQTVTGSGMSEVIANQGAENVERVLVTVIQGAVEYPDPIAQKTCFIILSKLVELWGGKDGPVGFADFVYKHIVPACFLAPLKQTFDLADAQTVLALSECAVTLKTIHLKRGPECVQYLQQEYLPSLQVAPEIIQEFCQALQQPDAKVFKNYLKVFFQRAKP
inactive: [1] -0.028 | [2] 0.06 | [3] 0.083 | [4] -0.002 | [5] -0.001

TXNRD1 (UniProt Q16881)
UniProt Q16881, sequence (Q16881 whole entry, looked up): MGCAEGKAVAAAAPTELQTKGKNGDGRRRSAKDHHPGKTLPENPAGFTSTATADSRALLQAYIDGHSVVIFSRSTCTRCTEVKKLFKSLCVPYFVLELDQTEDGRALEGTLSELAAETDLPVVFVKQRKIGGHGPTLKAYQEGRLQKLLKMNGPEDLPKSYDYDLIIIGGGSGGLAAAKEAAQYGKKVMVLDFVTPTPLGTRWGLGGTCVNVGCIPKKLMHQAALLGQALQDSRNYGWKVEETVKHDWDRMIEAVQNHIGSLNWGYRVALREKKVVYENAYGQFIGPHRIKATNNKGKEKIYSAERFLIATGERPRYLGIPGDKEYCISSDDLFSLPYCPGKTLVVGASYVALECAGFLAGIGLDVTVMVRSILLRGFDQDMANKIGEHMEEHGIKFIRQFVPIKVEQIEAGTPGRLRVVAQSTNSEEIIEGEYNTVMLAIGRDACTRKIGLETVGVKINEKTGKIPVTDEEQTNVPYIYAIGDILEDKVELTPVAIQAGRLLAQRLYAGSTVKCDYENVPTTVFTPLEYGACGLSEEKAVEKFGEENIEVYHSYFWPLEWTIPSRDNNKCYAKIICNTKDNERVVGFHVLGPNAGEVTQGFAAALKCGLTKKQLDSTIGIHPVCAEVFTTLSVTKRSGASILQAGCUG
inactive: [1] -0.066 | [2] 0.086 | [3] 0.023 | [4] -0.031 | [5] -0.032

UTP4 (UniProt Q969X6)
UniProt Q969X6, sequence (Q969X6 whole entry, looked up): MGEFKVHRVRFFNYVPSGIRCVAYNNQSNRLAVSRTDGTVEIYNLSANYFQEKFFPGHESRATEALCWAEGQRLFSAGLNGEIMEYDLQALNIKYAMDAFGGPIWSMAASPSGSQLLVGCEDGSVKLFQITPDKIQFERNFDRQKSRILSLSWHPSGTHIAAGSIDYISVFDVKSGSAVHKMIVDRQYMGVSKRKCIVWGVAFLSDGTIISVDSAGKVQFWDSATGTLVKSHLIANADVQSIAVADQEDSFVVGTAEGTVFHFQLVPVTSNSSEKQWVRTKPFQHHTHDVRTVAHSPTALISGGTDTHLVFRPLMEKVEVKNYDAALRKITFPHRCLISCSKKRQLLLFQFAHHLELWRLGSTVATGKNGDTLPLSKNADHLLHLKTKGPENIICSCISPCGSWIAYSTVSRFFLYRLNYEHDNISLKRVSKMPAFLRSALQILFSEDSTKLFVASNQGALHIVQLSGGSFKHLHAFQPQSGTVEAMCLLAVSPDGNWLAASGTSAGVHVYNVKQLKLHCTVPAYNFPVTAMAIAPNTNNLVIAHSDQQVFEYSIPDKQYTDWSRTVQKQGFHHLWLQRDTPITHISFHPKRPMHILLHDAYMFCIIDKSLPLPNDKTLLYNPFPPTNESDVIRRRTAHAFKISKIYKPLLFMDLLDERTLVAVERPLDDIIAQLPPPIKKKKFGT
inactive: [1] 0.009 | [2] 0.039 | [3] -0.044 | [4] 0.004 | [5] -0.021

USP3 (UniProt Q9Y6I4)
UniProt Q9Y6I4, sequence (Q9Y6I4 whole entry, looked up): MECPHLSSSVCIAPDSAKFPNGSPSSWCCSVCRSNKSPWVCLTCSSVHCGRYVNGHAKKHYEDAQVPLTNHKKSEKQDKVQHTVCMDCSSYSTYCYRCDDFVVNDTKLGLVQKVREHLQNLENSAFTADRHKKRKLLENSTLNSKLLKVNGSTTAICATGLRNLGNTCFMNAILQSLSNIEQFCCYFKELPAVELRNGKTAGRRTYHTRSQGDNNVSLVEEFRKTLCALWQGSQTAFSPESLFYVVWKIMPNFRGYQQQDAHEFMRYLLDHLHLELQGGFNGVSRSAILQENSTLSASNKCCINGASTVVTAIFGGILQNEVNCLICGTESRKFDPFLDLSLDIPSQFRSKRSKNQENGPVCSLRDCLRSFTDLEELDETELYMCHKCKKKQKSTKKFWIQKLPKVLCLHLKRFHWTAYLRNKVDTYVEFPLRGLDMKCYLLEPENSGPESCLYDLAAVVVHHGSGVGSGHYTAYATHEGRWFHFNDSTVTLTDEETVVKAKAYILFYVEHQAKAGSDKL
inactive: [1] 0 | [2] 0.143 | [3] 0.036 | [4] -0.061 | [5] -0.025

UFM1 isoform 2 (UniProt P61960)
UniProt P61960, sequence (P61960 whole entry, looked up): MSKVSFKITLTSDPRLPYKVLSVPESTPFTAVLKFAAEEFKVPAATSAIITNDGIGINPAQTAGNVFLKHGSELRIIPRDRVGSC
inactive: [1] -0.032 | [2] -0.009 | [3] 0.066 | [4] -0.069 | [5] -0.048

TRAPPC2L (UniProt Q9UL33)
UniProt Q9UL33, sequence (Q9UL33 whole entry, looked up): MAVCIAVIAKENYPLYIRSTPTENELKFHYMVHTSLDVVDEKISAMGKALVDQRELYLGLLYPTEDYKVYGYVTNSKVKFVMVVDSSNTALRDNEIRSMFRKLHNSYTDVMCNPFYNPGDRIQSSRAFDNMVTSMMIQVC
inactive: [1] -0.014 | [2] -0.044 | [3] -0.058 | [4] -0.063 | [5] 0.038

TNNC2 (UniProt P02585)
UniProt P02585, sequence (P02585 whole entry, looked up): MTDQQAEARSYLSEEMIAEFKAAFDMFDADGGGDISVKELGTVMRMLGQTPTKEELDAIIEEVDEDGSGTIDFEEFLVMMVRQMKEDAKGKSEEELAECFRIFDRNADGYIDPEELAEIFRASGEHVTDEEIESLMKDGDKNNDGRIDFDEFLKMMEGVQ
inactive: [1] 0.043 | [2] 0.004 | [3] 0.06 | [4] -0.624 | [5] 0.031

TRAM1 (UniProt Q15629)
inactive: [1] -0.167 | [2] -0.024 | [3] -0.008 | [4] 0.049 | [5] -0.018

UBXN8 (UniProt O00124)
inactive: [1] 0.3 | [2] -0.074 | [3] 0.192 | [4] 0.099 | [5] -0.055

TRIM28 (UniProt Q13263)
UniProt Q13263, sequence (Q13263 whole entry, looked up): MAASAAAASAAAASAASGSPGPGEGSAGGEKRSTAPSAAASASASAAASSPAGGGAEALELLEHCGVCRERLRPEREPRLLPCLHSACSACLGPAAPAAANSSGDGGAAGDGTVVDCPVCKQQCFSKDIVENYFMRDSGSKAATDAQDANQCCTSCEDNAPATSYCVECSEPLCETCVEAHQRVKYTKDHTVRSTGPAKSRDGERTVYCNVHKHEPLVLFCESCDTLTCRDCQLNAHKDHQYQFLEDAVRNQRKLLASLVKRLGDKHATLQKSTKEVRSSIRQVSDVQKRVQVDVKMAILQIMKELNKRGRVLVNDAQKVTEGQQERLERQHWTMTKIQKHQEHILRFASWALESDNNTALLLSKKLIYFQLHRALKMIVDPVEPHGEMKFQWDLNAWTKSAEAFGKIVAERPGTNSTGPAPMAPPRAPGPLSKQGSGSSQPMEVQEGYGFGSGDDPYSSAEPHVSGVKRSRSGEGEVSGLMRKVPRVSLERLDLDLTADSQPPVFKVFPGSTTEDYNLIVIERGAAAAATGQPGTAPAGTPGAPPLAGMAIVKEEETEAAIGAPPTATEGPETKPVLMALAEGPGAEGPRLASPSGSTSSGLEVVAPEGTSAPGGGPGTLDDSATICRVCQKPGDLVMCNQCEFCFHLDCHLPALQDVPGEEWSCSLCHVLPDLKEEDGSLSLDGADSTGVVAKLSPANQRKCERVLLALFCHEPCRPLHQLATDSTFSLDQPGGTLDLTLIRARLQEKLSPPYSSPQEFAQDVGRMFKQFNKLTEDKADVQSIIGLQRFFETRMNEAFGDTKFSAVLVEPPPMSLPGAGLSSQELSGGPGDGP
inactive: [1] -0.029 | [2] 0.029 | [3] 0.017 | [4] -0.012 | [5] 0.009

Source: the supplement of paper PMC10849652
